Assay outcomes: PubChem, National Center for Advancing Translational Sciences (NCATS)
This is a sample that favours compounds with a hit; in the whole collection about 1% have one here.
gsp agonist = agonists of gsp mutant (McCune-Albright syndrome) | gsp mutant cells, cAMP HTRF, 30 min | Potency, µM (top dose mostly 76.9 µM), actives largely listed as activators | 340,000 compounds, 0.13% hits; active = well fitted activation curve with a large enough effect; inconclusive = small, poorly fitted or top-dose-only effect, or another doubt; inactive = no such curve, though single readings can be large or run the other way; cell line not stated here;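 note: phosphodiesterase inhibitor Ro 20-1724 added with compounds to block cAMP breakdown; nearly all actives have a fitted effect of over 60% in size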
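Cells stably selected in G418 were plated at 2000/well, grown 16-24 hr, then given compounds in DMSO with the PDE inhibitor […] (300 uM solution added) for 30 min at 37C; cAMP was read by HTRF.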
RXFP1 antagonist = RXFP1 (human) relaxin receptor antagonism | Q9HBX9 | HEK293-RXFP1, relaxin-stimulated cAMP HTRF, 30 min; hits give low values | activity change, negative = inhibition, % at 57.5 µM | 350,000 compounds, 0.59% hits | AID 1259400;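 active = activity change of -60% or lower, but not beyond a set lower limit; inconclusive = change between -60% and -40%, or beyond the set limit; inactive = change above -40%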
PTHR1 agonist = agonists of human PTHR1 parathyroid hormone receptor | Q03431 | HEK293 GP2 PTHR1 cells, GloSensor cAMP luminescence, 1 h | Potency, µM (doses to about 115 µM), most hits filed as activators | 410,000 compounds, 0.075% hits | AID 743266; note: nearly all actives have a fitted effect of over 55% in size
Target sequence (Q03431 whole entry, looked up): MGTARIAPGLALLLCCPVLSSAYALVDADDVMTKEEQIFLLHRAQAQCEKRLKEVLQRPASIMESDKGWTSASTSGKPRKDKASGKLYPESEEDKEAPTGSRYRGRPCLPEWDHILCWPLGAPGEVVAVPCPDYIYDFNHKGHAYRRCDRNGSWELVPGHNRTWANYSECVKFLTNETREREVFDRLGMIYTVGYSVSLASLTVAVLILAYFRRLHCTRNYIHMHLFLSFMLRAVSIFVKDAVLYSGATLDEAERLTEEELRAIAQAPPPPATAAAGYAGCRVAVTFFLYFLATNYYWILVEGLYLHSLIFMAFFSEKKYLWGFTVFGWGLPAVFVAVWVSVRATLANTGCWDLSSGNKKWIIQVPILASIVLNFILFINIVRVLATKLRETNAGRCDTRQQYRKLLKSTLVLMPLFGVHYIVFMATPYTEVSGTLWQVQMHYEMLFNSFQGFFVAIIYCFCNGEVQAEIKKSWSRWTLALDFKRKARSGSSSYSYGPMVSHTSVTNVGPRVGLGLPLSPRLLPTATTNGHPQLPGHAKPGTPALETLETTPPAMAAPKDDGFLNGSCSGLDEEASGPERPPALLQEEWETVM
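HEK-293-derived GP2 cells expressing PTHR1 and a GloSensor cAMP reporter, 3,000/well, plated overnight, given luciferin plus IBMX (each 0.5 mM as added) for 1 h at 37 °C, then compound for 1 h at 37 °C. Luminescence was read after 15 min at room temperature.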
RXFP1 ag = activates the human relaxin receptor RXFP1; HEK293T-RXFP1 cAMP TR-FRET, 30 min; response scale: percent of porcine relaxin response, buffer zero; Potency, µM (highest dose often 57.5 µM), usual class: activators; 370,000 compounds, 0.3% hits; AID 2676; note: nearly all actives have a fitted effect of over 60% in size
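HEK293T cells stably expressing RXFP1 were pretreated with the PDE4 inhibitor Ro 20174, exposed to compounds for 30 min at 37C, lysed, and cAMP was read by TR-FRET. Data normalized to buffer (basal) and 29 nM porcine relaxin (100%).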
gsp antagonist = gsp mutant antagonism | gsp-mutant cells, cAMP HTRF, 30 min | Potency, µM (top dose mostly 76.9 µM), actives largely listed as inhibitors | 340,000 compounds, 0.4% hits; calls by dose curve; cell line not stated here;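 note: intracellular cAMP measured with PDE inhibitor Ro 20-1724 present during compound exposure; nearly all actives have a fitted effect of over 65% in size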
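Measurement of cellular cAMP by homogeneous time-resolved fluorescence following a 30 min compound exposure at 37C. The PDE inhibitor […] was present throughout; the assay buffer was DPBS with 0.05% BSA and 0.005% Tween 20.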
Hits are given with their value; 0 = inactive; ? = inconclusive; - = not tested or not shown; [ ] = remark or other dose. Unless noted, calls come from the whole dose curve; as a rule, active = well fitted curve in the direction sought with a large enough effect; inconclusive = small, poorly fitted or top-dose-only effect, or another doubt; inactive = no such curve, though single readings can be large; an effect the other way counts as inactive or inconclusive.

SMILES | gsp agonist | RXFP1 antagonist | PTHR1 agonist | RXFP1 ag | gsp antagonist
Nc1ncnc2c1ncn2[C@@H]1O[C@H](COP(=O)(O)CP(=O)(O)O)[C@@H](O)[C@H]1O | - | - | 0 | - | 0
O=C1C(=O)c2cccc3cccc1c23 | 0 | 0 | 0 | 0 | 0
Clc1ccc(C(c2ccc(Cl)cc2)C(Cl)(Cl)Cl)cc1 | - | -72 | - | - | -
COC[C@@H](NC(C)=O)C(=O)NCc1ccccc1 | - | 0 | - | - | -
C[C@]12CC[C@H]3[C@@H](CC[C@@]45O[C@H]4C(O)=C(C#N)C[C@]35C)[C@H]1CC[C@H]2O | - | 0 | - | - | -
CC(C(=O)c1ccccc1)N(C)C (stereo not given) | - | 0 | - | - | -
O=c1[nH]c(=S)n(C2CC2)c(O)c1C=NCc1cccnc1 | ? | 0 | 0 | 0 | 0
O=c1oc2ccccc2c(O)c1C(CC(O)c1ccc(-c2ccc(Br)cc2)cc1)c1ccccc1 (stereo not given) | - | -64 | - | - | -
O=C(CCCCl)c1ccc(F)cc1 | - | 0 | - | - | -
Cc1ccc(N2C(=O)NC(=O)/C(=C\C=C\c3ccco3)C2=O)cc1C | 0[15.4 µM] | -70 | 0 | 0 | 0
C#C[C@]1(O)CC[C@H]2[C@@H]3CCC4=Cc5nc6nc7ccccc7n6cc5C[C@]4(C)[C@H]3CC[C@@]21C | - | - | 0 | 0 | 32µM
O=P(Nc1ccccc1)(Oc1ccccc1)Oc1ccccc1 | 0 | 0 | 0 | 0 | 0
Cc1cccc(NP(=O)(Oc2ccccc2)Oc2ccccc2)c1C | 0[15.4 µM] | -64 | 0 | 0 | 0
COc1cc(CC(C)N)c(OC)cc1Br (stereo not given) | - | 0 | - | - | -
CC(=O)c1ccc2c(c1)C1C(Cl)C(Sc3ccccc3[N+](=O)[O-])CC1C(c1ccccc1)N2 (stereo not given) | 0 | -81 | 0 | 0 | ?
O=C1CN2CCOC2(c2ccccc2Cl)c2cc(Cl)ccc2N1 (stereo not given) | - | 0 | - | - | -
O=c1[nH]c2cc(Cl)ccc2n1C1CCNCC1 | - | 0 | - | - | -
Cc1ccc2c(C)c3ccc4ccccc4c3c[n+]2c1 | ? | 0 | 0 | - | 50µM
O=C1C=CC2C3C(=O)N(c4ccccc4)C(=O)C3C1N2Cc1ccccc1 (stereo not given) | 0 | -108 | 0 | - | 0
CCNC(=O)[C@H]1O[C@@H](n2cnc3c(N)ncnc32)[C@H](O)[C@@H]1O | - | - | 0 | 1.3µM | 0
O=C1C(=O)c2ccccc2-c2ccccc21 | - | - | 0 | 0 | 18µM
C=CCn1nc(C(=O)N2CCOCC2)cc1-c1sc(NC(=O)c2ccccc2)nc1C | 22µM | 0 | 0 | - | -
Nc1ccc(C2(c3ccc(N)cc3)c3ccccc3-c3ccccc32)cc1 | 0[15.4 µM] | -80 | 0 | 0 | 0
Cc1cccc(N2C(=O)NC(=O)/C(=C\C=C\c3ccco3)C2=O)c1 | ? | -68 | 0 | 0 | ?
COc1ccccc1N1CCN(C(=O)CCCn2c(=S)[nH]c3ccccc3c2=O)CC1 | 0 | -65.2 | 0 | - | -
SMILES | gsp agonist | RXFP1 antagonist | PTHR1 agonist | RXFP1 ag | gsp antagonist
O=c1[nH]c(=S)n(C2CC2)c(O)c1C=NCc1ccc(F)cc1 | 0 | 0 | 0 | 25.1µM | 0
CNc1cc(Cl)c2nonc2c1[N+](=O)[O-] | 0[15.4 µM] | -81 | 0 | 0 | 0
CN(C)CCC=C1c2ccccc2CCc2ccccc21 | - | 0 | 0 | 0 | 20µM
O=c1[nH]c2ccccc2n1C1CCNCC1 | - | 0 | - | - | -
CN(C)CC(C(=O)Cc1ccccc1)c1ccccc1 (stereo not given) | 0 | -118.4 | 0 | - | 0
Cc1ccc(N2C(=O)NC(=O)/C(=C\C=C\c3ccco3)C2=O)cc1 | 0 | 0 | 0 | 0 | ?
O=C(Cn1c(=S)[nH]c2ccccc2c1=O)N1CCC2(CC1)OCCO2 | 0 | 0 | 0 | 0 | 0
CNc1ccc2nc3ccccc3[n+](C)c2c1 | ? | -92 | 0 | 0 | ?
Fc1ccc(Cn2nnnc2CN2CCC(n3nnc4cc(C(F)(F)F)ccc43)CC2)cc1 | 0 | 0 | 0 | 0 | 0
C[C@]12C/C(=C/O)C(=O)C[C@@H]1CC[C@@H]1[C@@H]2CC[C@@]2(C)[C@H]1CC[C@]2(C)O | - | -99.1 | - | - | -
